# Measurements as given in PubChem BioAssay (NCI).
# About 79,000 compounds went through this panel and 15% of them were active in at least one assay; those are over-represented in the sample as a whole. A number with no mark means an inactive call. The source made the active and inactive calls. Rule as the data show it: active = growth inhibition above about 70%; inactive = the rest.
# Experiments:
# [1] = NCI Yeast Anticancer Drug Screen. Data for the rad50 strain (AID 155);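 also: 0% = growth of vehicle-only cultures of the same strain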; details: S. cerevisiae rad50 strain growth inhibition; at 50.0 µM; active compounds read high
# How it was run: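 Growth of the mutant yeast was measured after compound exposure and referenced to vehicle-treated cultures.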
# [2] = NCI Yeast Anticancer Drug Screen. Data for the mec2-1 strain (AID 157); details: S. cerevisiae mec2-1 strain, at 50.0 µM, active compounds read high
# How it was run: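 Growth inhibition is read against vehicle-treated controls after compound exposure of the mec2-1 yeast strain, which is defective in DNA damage repair or cell cycle control.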
# [3] = NCI Yeast Anticancer Drug Screen. Data for the sgs1 mgt1 strain (AID 161);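 also: 0% = growth of cultures given vehicle only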; details: S. cerevisiae sgs1 mgt1 strain, at 50.0 µM, active compounds read high
# How it was run: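 Yeast cells carrying a defined DNA-repair defect were exposed to test compounds. Growth inhibition was measured relative to vehicle-treated controls.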
# [4] = NCI Yeast Anticancer Drug Screen. Data for the cln2 rad14 strain (AID 165);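 also: 0% = growth equal to vehicle treated cultures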; details: S. cerevisiae cln2 rad14 strain, at 50.0 µM, active compounds read high
# How it was run: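 Growth inhibition, relative to vehicle-treated controls, is the read-out. The test organism is a yeast strain with defined genetic alterations, cln2 rad14.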
# [5] = NCI Yeast Anticancer Drug Screen. Data for the bub3 strain (AID 167); details: S. cerevisiae bub3 mutant strain, at 50.0 µM, active compounds read high
# How it was run: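 Whole-cell yeast assay. The mutant strain was incubated with compounds, and growth inhibition was determined by comparison with vehicle-treated cells.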
# [6] = NCI Yeast Anticancer Drug Screen. Data for the mlh1 rad18 strain (AID 175); details: S. cerevisiae mlh1 rad18 strain growth inhibition; at 50.0 µM; active compounds read high
# How it was run: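 Cells of a genetically altered yeast strain, deficient in DNA damage repair, were treated with compound. Their growth was then compared with that of vehicle-treated cultures to give inhibition.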
Compound,growth inhibition [1],growth inhibition [2],growth inhibition [3],growth inhibition [4],growth inhibition [5],growth inhibition [6]
Cn1cnnc1Sc1c([N+](=O)[O-])nc(-c2ccc([N+](=O)[O-])cc2)n1C,-3.5%,3.15%,10.1%,35.1%,11.6%,8.95%
C[n+]1nc2ccccc2c(=Nc2ccccc2[N+](=O)[O-])[n-]1,10.3%,-2.35%,22.7%,14.1%,8.5%,-1.65%
COC(=O)c1nc2c(N)nc(-c3ccccc3)nc2nc1N,8.9%,-7.4%,23.1%,11.3%,-16.6%,-1.95%
CCC1CN2CCc3c([nH]c4ccccc34)[C@@](C(=O)OC)(c3cc4c(cc3OC)N(C)C3C(O)(C(=O)OC)C(C(=O)OC)C5(CC)C=CCN6CCC43C65)C[C@@H](C2)[C@@H]1C(C)(C)C (some centres not stated),-6.3%,-10%,-9%,-13.6%,-36.3%,-72.7%
CCCCNCCOC(=O)c1ccc(N)cc1,2.9%,2%,1.9%,16.4%,10.1%,12.1%
O=C(NCCCl)Nc1[nH]c(=O)ncc1Br,-13.2%,-12.7%,-10.8%,-44.4%,-6.85%,-12.3%
O=C(NCc1ccco1)Nc1ccccc1,-5.8%,-21.2%,-11.7%,-36%,7.1%,-7.55%
COc1ccc(C2ON(c3ccccn3)CC=C2C)cc1 (configuration not stated),12.4%,-9.25%,12.6%,12.2%,-2.45%,6.55%
N#C/C(=C\c1cccc(N)c1)c1ccccc1,45.4%,57.9%,73.7% (active),30.1%,88% (active),80% (active)
CCCCCCCCCC(=O)N(C)OC,6.1%,4.3%,7.05%,1.3%,-4.6%,18.1%
CC1CCCC(=O)CC1 (configuration not stated),7.35%,9.85%,-2.85%,16.3%,-0.45%,6.5%
O=C(O)C1OCOC2C(CO)OCOC12 (configuration not stated),11.8%,-5.35%,17%,-29.9%,-3.6%,11.1%
Nc1cccc(S(=O)(=O)Nc2ccccc2)c1,19.6%,25.6%,1.55%,-6.6%,0.65%,10%
COc1cc(/C=N/NC(=O)Cc2cccc3ccccc23)ccc1O,21.1%,9.5%,3.05%,-5.3%,39.4%,8.8%
O=C(COc1c(Cl)cc(Cl)c2ccccc12)NC1c2ccccc2Oc2ccccc21,22.6%,0.4%,34.1%,7.45%,10.2%,14.4%
Cc1cc(Br)c(NC(=O)c2c(-c3c(Cl)cccc3Cl)noc2C)c(Br)c1,-3.35%,-16.3%,-8.15%,4.9%,-11.7%,4.9%
NC1C(O)C(N)C(O)C(O)C1O (configuration not stated),3.3%,20.4%,5.6%,1.6%,-13.4%,3.25%
Cc1cc(C)c(C)c(CC(C)(CI)CI)c1C,20.3%,-13.2%,-4.7%,0.65%,-8.05%,-3.6%
CC(C)(C)c1cc(O)c(C(=O)O)cc1O,39.6%,29.6%,44.8%,17.6%,-3.9%,33.9%
COc1cc(C(=O)NNC(=O)C2CCC(=O)N2Cc2ccccc2)cc(OC)c1OC (configuration not stated),3.3%,-4.6%,-18%,-4.45%,-1.75%,28.4%
CCOC(=O)NCC(C)(C)C,-2.4%,10.9%,6.5%,-0.65%,-7.9%,35.4%

Compound,growth inhibition [1],growth inhibition [2],growth inhibition [3],growth inhibition [4],growth inhibition [5],growth inhibition [6]
COc1cc(C=Nc2ccccc2)ccc1OC(=O)c1ccccc1,15.8%,23.2%,17.6%,28.7%,16.9%,14.6%
CCOC(=O)C1C2CC3C(CC21C)C3(C)C (configuration not stated),-6.1%,-6.65%,-12.9%,-2.5%,-20.6%,1%
NNC(=O)c1csnn1,-24.6%,-22.6%,-24.5%,-25.4%,-23.6%,-7%
CC1CN=C(N(C(=O)Nc2ccc(F)c(Cl)c2)c2ccccc2)S1 (configuration not stated),-1.55%,14.3%,-12.3%,25.4%,41.3%,-29.9%
Cc1ccc(C(=O)Nc2ccc(CP(=O)(O)O)cc2)cc1NC(=O)c1cccc(N)c1,-27.2%,-14.7%,-20.4%,0.9%,-9%,4.15%
CCCCCCCCCc1ccc(COCC)cc1,-9.55%,11.9%,7.05%,-16%,22.1%,9.55%
CC12CCC(=O)C=C1CCC1C2C(O)CC2(C)C1CCC2(O)C(=O)COC(=O)C1C2C=CC(C2)C1C(=O)O (configuration not stated),24.1%,9.45%,25%,12.1%,-6.85%,25.1%
CCOC(=O)/C(C#N)=C(\C)c1ccc(O)c(OC)c1,11.4%,8.95%,-3.45%,24.1%,-8.1%,14.8%
NC(=O)SCC(N)C(=O)O (configuration not stated),0.25%,-21.4%,1.55%,3.55%,4.95%,6.8%
COC(=O)C(C)OP(=O)(OC(C)C(=O)OC)OC(C)C(=O)OC (configuration not stated),0.4%,-3.55%,-4.75%,-4.05%,15.1%,2.7%
COc1ccc2c(c1)CC[C@@H]1[C@@H]2CC[C@]2(C)[C@H](S)CC[C@@H]12,-3.45%,-15.7%,21.4%,-41%,18.1%,-7.3%
CC(O)C(C)NC(C)C(C)O (configuration not stated),0.4%,-0.35%,-30.8%,15.3%,12.1%,-2.85%
CS(=O)(=O)CC(O)c1ccccc1 (configuration not stated),4.8%,-3.2%,2.95%,-12.7%,6.65%,-21.4%
CCCC(=O)C1=C(O)C(CC2=C(O)C(C)(C)C(=O)C(C(=O)CCC)=C2O)=C(O)C(C)(C)C1=O,26.3%,-12.4%,-2.5%,1%,-0.15%,1.3%
O=[N+]([O-])c1ccc(SN2CCCCC2CC2CCCCC2)c([N+](=O)[O-])c1 (configuration not stated),19.9%,-4.6%,-18.9%,-2.25%,1.3%,3.1%
Cc1nc(NS(=O)(=O)c2ccc(N)cc2)nc(C)c1Br,-9.75%,-9.55%,4.1%,-52%,-14.7%,-15.1%
CCOC(=O)COc1ccc2c(C)cc(=O)oc2c1[N+](=O)[O-],11.4%,-6.85%,2.1%,6.95%,6.6%,35.5%
CCCCCCCCCCCCCCCCCC[N+]1(C)CCOCC1,99.2% (active),99.5% (active),99.1% (active),98.7% (active),99.2% (active),99.5% (active)
O=C(O)CN1C(=O)C2C3c4ccccc4C(c4ccccc43)C2C1=O (configuration not stated),-5.65%,-4.7%,1.25%,-26.6%,-19.6%,0%
CCC(Cl)COP(=O)(OCC(Cl)CC)O/C(C)=C(/C)P(=O)(OCC(Cl)CC)OCC(Cl)CC (configuration not stated),32.9%,29.6%,42.4%,47.1%,8.6%,69%
COC(=O)N1c2ccccc2N(C(=O)OC)c2c1oc1ccccc1c2=O,38.2%,12.6%,33.6%,7.3%,26.5%,31.9%
